In the library only some 1.6% were active in any assay of this set; here they are far more common.
TNFa cytotox: cytotoxicity in TNFa-stimulated HUVEC, primary screen, cytotoxicity control for VCAM1 expression modulator project, imaging, Hoechst nuclei count; HUVEC TNFalpha-stimulated, Hoechst cell count; cell count reduction, % at 2 µM; 0.17% of 93,000 active;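 active = cell count reduction exceeding the screen mean by over 5 SD, scaled to untreated wells per plate, cut at about 78% in these data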;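 also: cells counted after 24 h of TNF alpha exposure following the 1 h pretreatment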
HUVEC tox IL1B: cytotoxicity in IL-1B stimulated HUVEC, primary screen, cytotoxicity control for IL-1B NFkB translocation project, imaging, Hoechst nuclear count, IL-1B stimulus; AID 845, 2007; 0.41% of 94,000 active; cell count reduction, % at 2 µM; HUVEC cell count loss;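 active = cell count reduction more than 3 SD above the screen-wide mean, cut at about 70% in these data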
E-sel TNF inh: E-selectin induction blockers in HUVEC – imaging, immunofluorescence, high content, primary screen | HUVEC TNFa-induced E-selectin immunofluorescence | inhibition, % at 2 µM | 0.71% of 120,000 active | AID 1246, 2008;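 active = inhibition above the batch mean plus 3 SD, and confirmed as a hit on visual image review, cut at about 43% in these data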
IL1B NFkB pot: enhancers of NFkB p65 translocation in HUVEC – imaging, IL-1B stimulus, high-content imaging, primary screen; HUVEC IL-1B NFkB p65 nuclear translocation imaging; AID 819, 2007; 0.3% of 94,000 active; activation, % at 2 µM;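 active = activation above 40%, about the mean plus 3 SD, also judged a hit on visual image review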;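 also: percent activation is computed from the nuclear over cytoplasmic p65 intensity ratio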
NFkB transloc inh: inhibitors of IL-1B driven NFkB p65 nuclear import, primary screen, imaging, HUVEC, IL-1B stimulus, high-content imaging; HUVEC IL-1B NFkB p65 nuclear translocation imaging; inhibition, % at 2 µM; 0.43% of 94,000 active;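 active = inhibition above about 30% together with a positive call from visual inspection of the well image, limit read from the data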;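 also: nuclear over cytoplasmic p65 intensity ratio measured by imaging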
VCAM1 TNFa inh: inhibitors of TNFa-induced VCAM1 expression, primary screen, imaging, HUVEC, TNFa stimulus, immunofluorescence. HUVEC TNFa-induced VCAM-1 immunofluorescence, high-content imaging. inhibition, % at 2 µM. 0.48% of 95,000 active;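 active = inhibition above the batch mean plus 3 SD, with images confirmed as a hit by eye, cut at about 37% in these data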
A number is an active result; . = inactive; / = no result given.

SMILES | TNFa cytotox | HUVEC tox IL1B | E-sel TNF inh | IL1B NFkB pot | NFkB transloc inh | VCAM1 TNFa inh
Cc1nc2scc(-c3ccccc3)c2c(=O)n1N | . | . | / | . | . | .
CCC(=O)Nc1cccc(C(=O)/C=C/c2cc(Br)ccc2OC)c1 | . | . | . | . | . | 69
CC(C)(C)c1cc(OC(=O)c2ccncc2)ccc1O | . | . | 93 | . | . | .
COc1ccccc1N1CCN(C(=O)c2ccc3[nH]c4c(c3c2)CC(C)CC4)CC1 (centres undefined) | / | / | . | / | / | /
NC1=CC(=O)c2cccc3cccc1c23 | . | . | / | . | . | 43.3
COc1cccc(N2CCN(C3CC(=O)N(c4ccc(C)c(Cl)c4)C3=O)CC2)c1 (centres undefined) | / | / | . | / | / | /
N#CC(C#N)=C(N)CSc1cccc[n+]1[O-] | / | / | . | / | / | /
CC(=O)N[C@@H](Cc1c[nH]c2ccccc12)C(=O)OCC(=O)NCc1ccc2c(c1)OCO2 | / | / | . | / | / | /
O=C1C=C(c2ccccc2)C(O)(c2ccccc2)C1 (centres undefined) | . | . | 61 | . | . | .
Cc1csc(NC(=O)CSc2nnc(CCNC(=O)c3cccs3)n2C)n1 | . | 89 | . | . | 99 | .
CC(=O)Nc1cccc(C(=O)/C=C/c2ccc(Br)cc2)c1 | / | / | . | / | / | /
CN1CCCCc2c1[nH]c1ccccc1c2=O | . | . | . | . | . | 85.8
O=C1Nc2ccc(S(=O)(=O)N3CCOCC3)c3cccc1c23 | . | . | . | . | . | 89.2
CC(=O)N[C@@H](Cc1c[nH]c2ccccc12)C(=O)OCC(=O)Nc1ccc(Cl)c(S(=O)(=O)N(C)C)c1 | / | / | 62 | / | / | /
O=S(=O)(NCCc1ccncc1)c1cc(Br)ccc1F | . | 91.5 | . | . | . | .
COC(=O)CCS(=O)(=O)c1ccc(Cl)c(Cl)c1 | . | 95 | . | . | . | .
Cc1ccc(-n2c(SCC(=O)Nc3nccs3)nc3c(c2=O)SCC3)cc1 | / | / | 97 | / | / | /
COc1cc(CN2CCNC(=O)C2CC(=O)N(C)Cc2ncc[nH]2)cc(OC)c1 (centres undefined) | / | / | . | / | / | /
N=C1C(c2nc3ccccc3s2)=C(O)CN1Cc1ccco1 | . | . | / | . | . | 96
NC(=O)COC(=O)CCCc1c[nH]c2ccccc12 | 79.3 | . | / | . | . | 93.9
FC(F)(F)c1cccc(Cn2nnnc2-c2cccc(C(F)(F)F)c2)c1 | . | . | . | . | . | .
O=C1C(c2ccc(F)cc2)N(C2CCCCC2)C(=O)CN1C1CCCC1 (centres undefined) | . | . | . | 128.4 | . | .
Cc1c(/C(O)=C2/C(=O)C(=O)N(CCN3CCOCC3)C2c2cccnc2)cnn1-c1ccccc1 (centres undefined) | . | . | . | 60 | . | .
O=C(NC1CCN(Cc2ccccc2)CC1)C1CCCN(S(=O)(=O)c2cccc3nonc23)C1 (centres undefined) | . | . | . | . | 46.4 | .
CCc1c(C)nc(/N=C(/NC(=O)c2ccccc2)Nc2ccccc2OC)[nH]c1=O | . | . | . | . | 54.8 | .
SMILES | TNFa cytotox | HUVEC tox IL1B | E-sel TNF inh | IL1B NFkB pot | NFkB transloc inh | VCAM1 TNFa inh
C=CCc1ccccc1OCC(O)CN(C(C)C)C(C)C (centres undefined) | . | . | . | . | . | .
Cc1ccc(-c2ccnc3nc(-n4cccc4)nn23)o1 | / | / | . | / | / | /
O=C(Nc1ccc2nsnc2c1)c1ccc2c(c1)OCO2 | . | . | 100 | . | . | .
O=C(CCn1nnc2ccccc21)Nc1nnc(Cc2ccc(F)cc2)s1 | / | / | 47 | / | / | /
Cc1nnc(-n2ncc(C#N)c2N)c2nn(-c3ccccc3F)c(C)c12 | . | . | . | . | . | .
O=c1[nH]c2cc(NCCO)c([N+](=O)[O-])cc2[nH]1 | / | / | 73 | / | / | /
Brc1ccccc1-c1nnc2sc(Cc3ccccc3)nn12 | . | . | . | 59 | . | .
Cn1c(CCNC(=O)c2cccs2)nnc1SCC(=O)Nc1nc(-c2ccccc2)cs1 | . | . | . | . | . | .
COc1ccc(C(=O)Nc2ccc3c(c2)C(=O)c2ccccc2C3=O)cc1OC | / | / | . | / | / | /
O=C(COc1ccccc1C(=O)c1cnn(-c2ccccc2)c1)Nc1ccccc1 | / | / | . | / | / | /
COc1ccc(S(=O)(=O)Nc2cc(OC)c(NC(=O)c3ccco3)cc2OC)cc1 | . | . | . | 43 | . | .
O=C(/C=C/c1cccs1)c1ccc(Br)cc1 | . | . | . | 106.6 | . | .
O=C1Nc2ccc(S(=O)(=O)N3CCCC3)c3cccc1c23 | . | . | . | . | . | .
COc1cccc(NC(=O)C(c2ccccc2)N2CCNC(=O)C2)c1 (centres undefined) | / | / | . | / | / | /
COc1cccc(/C=C/C(=O)OCC(=O)Nc2ccc(Cl)c(S(=O)(=O)N(C)C)c2)c1 | / | / | 69 | / | / | /
Cn1c(=N)n(CC(O)c2cccc3ccccc23)c2ccccc21 (centres undefined) | 83 | . | / | . | . | .
COc1ccc([N+](=O)[O-])cc1N(CC(=O)NC(C(C)C)C(C)C)S(C)(=O)=O | / | / | . | / | / | /
Cc1cc(-c2c(C)[nH]n(-c3ccc(Cl)cc3)c2=O)n(-c2ccc(Cl)cc2)n1 | . | . | . | . | . | .
N#Cc1nc(-c2cccc3ccccc23)oc1N1CCCCC1 | . | . | . | . | . | .
O=c1cc(C(F)F)oc2c1ccc1ccccc12 | / | / | 93 | / | / | /
Cc1oc2cc3c(C(=O)N4CCCCC4)c(C)oc3cc2c1C(=O)N1CCCCC1 | 80 | . | . | . | . | 89
O=C(NCCc1csc(-c2cccnc2)n1)c1cccc2ccccc12 | . | 79 | . | . | 35 | .
COC(=O)c1sccc1NC(=O)c1sccc1C | . | 94 | . | . | . | .
COc1ccc(OCc2nc(N)nc(Nc3ccc(C)cc3)n2)cc1 | . | . | . | . | . | .
CCN(CC)S(=O)(=O)c1cccc(C(=O)Nc2cccc(C)c2)c1 | . | . | . | . | . | .
SMILES | TNFa cytotox | HUVEC tox IL1B | E-sel TNF inh | IL1B NFkB pot | NFkB transloc inh | VCAM1 TNFa inh
CCC(=O)Nc1ccc2c(c1)nc(CN1CCN(C(C)=O)CC1)n2C | . | . | . | . | . | .
COc1cccc(C(=O)N/N=C/c2cn[nH]c2-c2ccc(OC)cc2OC)c1 | . | . | . | . | . | .
CCC(C)NC(=O)c1nc2c(nnn2Cc2ccccc2Cl)c(=O)[nH]1 (centres undefined) | / | / | . | / | / | /
CC(=O)Nc1ccc(N(C(=O)CNC(=O)c2cccs2)C(C(=O)NC(C)(C)C)c2ccccc2)cc1 (centres undefined) | / | / | . | / | / | /
Cc1ccccc1-n1ncc2c(SCC(=O)NCc3cccs3)ncnc21 | . | . | . | 105 | . | .
c1ccc2c(NC3=NCCCCS3)cccc2c1 | . | . | . | . | . | .
CCOc1ccc(S(=O)(=O)NN2Cc3ccccc3C2=N)cc1 | / | / | . | / | / | /
O=C(N/N=C1/CCS(=O)(=O)c2ccc(F)cc21)c1cccnc1 | / | / | . | / | / | /
CCOC(=O)N1CCC(N(CCOC)C(=O)Nc2ccc(Cl)cc2)CC1 | / | / | 80.4 | / | / | /

Bioassay records (PubChem)
